Inconclusive results are not listed. The source made the active and inactive calls. Calls come from the whole dose curve; as a rule, active = well fitted curve in the direction sought with a large enough effect; inconclusive = small, poorly fitted or top-dose-only effect, or another doubt; inactive = no such curve, though single readings can be large; an effect the other way counts as inactive or inconclusive.
Assays:
[1] = Quantitative High-Throughput drug screen in 47 multiple myeloma cell lines against the NCATS MIPE library collection: UTMC2_PLB cell viability assay (AID 1919868); details: CellTiter-Glo ATP luminescence, 48 h; viability (% of DMSO control): at 45.8 µM (top of the series); note: nearly all actives have a fitted effect of over 55% in size; note: potency is the fitted concentration of half-maximal effect
Outline: (§1)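 qHTS format: cells plated (500/well), pin-dosed with MIPE 4.0 compounds, kept 48 h at 37 °C. Readout was CellTiter-Glo luminescence, median RLU.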

[2] = Quantitative High-Throughput drug screen in 47 multiple myeloma cell lines against the NCATS MIPE library collection: PE2_PLB cell viability assay (AID 1919869); note: nearly all actives have a fitted effect of over 35% in size; note: potency is the fitted concentration of half-maximal effect
Outline: as §1

[3] = Quantitative High-Throughput drug screen in 47 multiple myeloma cell lines against the NCATS MIPE library collection: OPM2_DSMZ cell viability assay (AID 1919872); note: nearly all actives have a fitted effect of over 30% in size; note: potency is the fitted concentration of half-maximal effect
Outline: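 CellTiter-Glo ATP luminescence gave viability after 48 h compound treatment at 37C of 500 multiple myeloma cells per well. Normalisation used DMSO-only wells as 100% and media-only wells as 0% viability; primary qHTS of approved and investigational drugs.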

[4] = Quantitative High-Throughput drug screen in 47 multiple myeloma cell lines against the NCATS MIPE library collection: KMS11_JCRBsus cell viability assay (AID 1919873); note: nearly all actives have a fitted effect of over 50% in size; note: potency is the fitted concentration of half-maximal effect
Outline: as §1

[5] = Quantitative High-Throughput drug screen in 47 multiple myeloma cell lines against the NCATS MIPE library collection: PCM6_Riken cell viability assay (AID 1919870); note: nearly all actives have a fitted effect of over 30% in size; note: potency is the fitted concentration of half-maximal effect
Outline: as §1

[6] = Quantitative High-Throughput drug screen in 47 multiple myeloma cell lines against the NCATS MIPE library collection: RPMI8226_ATCC cell viability assay (AID 1919871); note: nearly all actives have a fitted effect of over 30% in size; note: potency is the fitted concentration of half-maximal effect
Outline: as §1

[7] = Quantitative High-Throughput drug screen in 47 multiple myeloma cell lines against the NCATS MIPE library collection: VP6_DJ cell viability assay (AID 1919867); note: nearly all actives have a fitted effect of over 40% in size; note: potency is the fitted concentration of half-maximal effect
Outline: as §1

[8] = Quantitative High-Throughput drug screen in 47 multiple myeloma cell lines against the NCATS MIPE library collection: KMS28BM_JCRB cell viability assay (AID 1919874); note: nearly all actives have a fitted effect of over 35% in size; note: potency is the fitted concentration of half-maximal effect
Outline: as §1

[9] = molecular target: Cytochrome P450 2D6 (Homo sapiens) (UniProt P10635); experiment: qHTS for inhibitors of CYP2D6 against the NCATS DSHEA and TCM libraries (AID 1919972); note: % is set by controls: 0 for no effect and ±100 for the full control effect
Cytochrome P450 2D6 (Homo sapiens), sequence (P10635 whole entry, looked up): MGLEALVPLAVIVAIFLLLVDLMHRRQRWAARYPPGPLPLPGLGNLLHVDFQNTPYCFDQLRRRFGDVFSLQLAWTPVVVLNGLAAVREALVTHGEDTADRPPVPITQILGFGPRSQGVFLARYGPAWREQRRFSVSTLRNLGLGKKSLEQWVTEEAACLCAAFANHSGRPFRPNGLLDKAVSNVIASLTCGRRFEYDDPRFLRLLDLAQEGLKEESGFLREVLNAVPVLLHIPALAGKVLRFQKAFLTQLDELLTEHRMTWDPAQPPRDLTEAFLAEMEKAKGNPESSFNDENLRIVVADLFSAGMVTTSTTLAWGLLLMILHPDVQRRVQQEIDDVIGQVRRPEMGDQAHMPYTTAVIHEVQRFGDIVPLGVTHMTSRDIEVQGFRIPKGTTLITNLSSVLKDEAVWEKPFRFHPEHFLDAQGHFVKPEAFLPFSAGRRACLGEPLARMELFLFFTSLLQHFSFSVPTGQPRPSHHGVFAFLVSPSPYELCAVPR
Outline: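 CYP2D6 enzyme with pro-luciferin substrate in manufacturer buffer (typically 100 mM KPO4), preincubated 15 min RT with substances (most at 19.5 nM upward); NADPH regeneration system (1x) started 30–45 min RT reaction; P450-Glo luminescence read after 30 min; quinidine as intraplate control.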

[10] = molecular target: Cytochrome P450 2C9 (Homo sapiens) (UniProt P11712); experiment: qHTS for inhibitors of CYP2C9 against the NCATS DSHEA and TCM libraries (AID 1919973); note: potency is the fitted concentration of half-maximal effect
Cytochrome P450 2C9 (Homo sapiens), sequence (P11712 whole entry, looked up, canonical isoform): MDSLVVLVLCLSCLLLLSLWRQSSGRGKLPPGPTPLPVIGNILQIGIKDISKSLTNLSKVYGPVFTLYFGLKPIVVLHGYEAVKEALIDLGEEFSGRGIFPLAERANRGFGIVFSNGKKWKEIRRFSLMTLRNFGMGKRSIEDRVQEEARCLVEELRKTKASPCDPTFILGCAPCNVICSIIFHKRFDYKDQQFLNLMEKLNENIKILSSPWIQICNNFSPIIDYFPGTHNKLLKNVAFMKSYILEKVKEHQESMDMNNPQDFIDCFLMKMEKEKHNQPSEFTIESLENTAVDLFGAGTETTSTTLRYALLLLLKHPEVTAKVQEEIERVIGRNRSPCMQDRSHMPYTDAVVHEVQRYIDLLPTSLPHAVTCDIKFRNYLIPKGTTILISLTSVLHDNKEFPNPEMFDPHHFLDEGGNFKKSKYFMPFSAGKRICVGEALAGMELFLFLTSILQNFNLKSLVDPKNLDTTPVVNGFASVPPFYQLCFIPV
Outline: (§2)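 Concentration-response screening with isoform-matched pro-luciferin substrates. The CYP reaction was initiated by NADPH regenerating solution and ran 30-45 min in darkness at room temperature.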

[11] = molecular target: Cytochrome P450 2C19 (Homo sapiens) (UniProt P33261); experiment: qHTS for inhibitors of CYP2C19 against the NCATS DSHEA and TCM libraries (AID 1919974);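 note: luminescence from luciferin released by CYP2C19 oxidation of a pro-luciferin substrate; potency is the fitted concentration of half-maximal effect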
Cytochrome P450 2C19 (Homo sapiens), sequence (P33261 whole entry, looked up): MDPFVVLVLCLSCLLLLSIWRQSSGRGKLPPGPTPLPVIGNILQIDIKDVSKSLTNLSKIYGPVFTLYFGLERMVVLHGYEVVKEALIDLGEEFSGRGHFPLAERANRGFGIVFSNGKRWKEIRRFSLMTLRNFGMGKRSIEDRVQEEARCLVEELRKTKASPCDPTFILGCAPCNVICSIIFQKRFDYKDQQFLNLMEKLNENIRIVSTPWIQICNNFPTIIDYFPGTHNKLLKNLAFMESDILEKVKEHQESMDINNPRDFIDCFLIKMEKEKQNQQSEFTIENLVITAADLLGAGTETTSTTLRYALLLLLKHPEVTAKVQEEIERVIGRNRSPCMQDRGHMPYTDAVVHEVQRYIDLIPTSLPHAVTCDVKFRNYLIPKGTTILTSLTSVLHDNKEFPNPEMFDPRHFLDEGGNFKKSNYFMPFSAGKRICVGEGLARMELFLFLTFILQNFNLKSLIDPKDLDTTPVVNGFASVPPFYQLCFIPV
Outline: as §2

[12] = KB-3-1 P-gp reporter qHTS against the NCATS DSHEA and TCM libraries (AID 1919975); note: 0% is about no effect
Outline: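 Cell viability qHTS: 500 KB-3-1 cells/well, substances in titration, ~72 h, 37C; luminescent CellTiter-Glo read.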

[13] = qHTS Counterscreen for compound interference against the NCATS DSHEA and TCM libraries (AID 1919978); details: firefly luciferase detection reagent interference, luminescence;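 note: compounds preincubated with 1 µM D-luciferin or buffer before detection reagent; % of control where 0% means no effect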
Outline: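 Interference check: test samples were incubated with D-luciferin (final 1 uM) or buffer only for 15 min, room temperature, in a qHTS titration up to 39.8 uM, then developed with detection reagent and read by luminescence.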

[14] = Dual reporter qHTS for agonist of Pregnane X Receptor (hPXR) against the NCATS DSHEA and TCM libraries: Fluorescence readout (AID 1920058); note: 0% is about no effect
Outline: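 Cells were plated at 2000 per well and allowed to attach for 5 h. Test substances were pinned in and incubated roughly 24 h. CellTiter-Fluor was then added and fluorescence measured after 1 h.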

[15] = molecular target: Nuclear receptor subfamily 1 group I member 2 (Homo sapiens) (UniProt O75469); experiment: Dual reporter qHTS for antagonist of Pregnane X Receptor (hPXR) against the NCATS DSHEA and TCM libraries: Luminescence Readout (AID 1920060);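 note: HepG2 cells carrying hPXR luciferase reporter stimulated with rifampicin at 2 µM; 0% is about no effect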
Nuclear receptor subfamily 1 group I member 2 (Homo sapiens), sequence (O75469 whole entry, looked up): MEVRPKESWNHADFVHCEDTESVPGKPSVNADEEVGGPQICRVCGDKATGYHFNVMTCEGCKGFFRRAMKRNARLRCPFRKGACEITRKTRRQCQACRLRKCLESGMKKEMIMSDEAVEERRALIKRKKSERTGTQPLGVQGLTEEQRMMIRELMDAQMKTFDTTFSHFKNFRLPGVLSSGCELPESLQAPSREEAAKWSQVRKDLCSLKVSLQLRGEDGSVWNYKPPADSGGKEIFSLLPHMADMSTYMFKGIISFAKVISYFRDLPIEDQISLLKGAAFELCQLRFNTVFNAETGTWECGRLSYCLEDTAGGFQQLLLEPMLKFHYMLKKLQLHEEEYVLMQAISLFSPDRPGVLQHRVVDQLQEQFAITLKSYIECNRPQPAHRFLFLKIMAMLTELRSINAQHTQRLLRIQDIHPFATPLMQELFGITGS
Outline: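 HepG2 hPXR-Luc, 2000 cells/well, charcoal-stripped FBS medium; 5 h attach; RIF 2 uM final; 24 h 37C/5% CO2; CellTiter-Fluor 1 h, fluor 405/540; ONE-Glo 30 min RT, lum.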

O=C1Nc2ccc(I)cc2C1=Cc1cc(Br)c(O)c(Br)c1
inactive: Potency [3]
active: Potency [1] 14.8 µM | Potency [2] 14.8 µM | Potency [4] 18.7 µM

CO[C@H]1/C=C\O[C@@]2(C)Oc3c(C)c(O)c4c(O)c(c(C=NN5CCN(C6CCCC6)CC5)c(O)c4c3C2=O)NC(=O)C(C)=CC=C[C@H](C)[C@H](O)[C@@H](C)[C@@H](O)[C@@H](C)[C@H](OC(C)=O)[C@H]1C
active: Potency [1] 0.059 µM | Potency [2] 0.118 µM | Potency [5] 0.118 µM | Potency [6] 1.18 µM | Potency [3] 14.8 µM

COc1ccc2c(c1)c(C1=C(c3c[nH]c4ccccc34)C(=O)NC1=O)cn2CCCN(C)C
active: Potency [7] 20.9 µM | Potency [5] 23.5 µM | Potency [4] 23.5 µM

COC(=O)[C@H](c1ccccc1Cl)N1CCc2sccc2C1
inactive: Potency [1] | Potency [2] | Potency [5] | Potency [6] | Potency [3] | Potency [4] | Potency [8]

CCC[C@H](Nc1nc(-c2ccc(NC(=O)NCC)c(OC)c2)ncc1C)c1cccnc1
active: Potency [1] 0.001 µM | Potency [2] 0.001 µM | Potency [6] 0.0264 µM | Potency [3] 0.0083 µM | Potency [4] 0.0012 µM

O=C1C(c2c(O)[nH]c3ccccc23)=Nc2ccccc21
inactive: Potency [1] | Potency [3] | Potency [4] | Potency [8]
active: Potency [2] 1.66 µM

CN1N=C(N)c2cn([C@@H]3O[C@H](COP(=O)(O)O)[C@@H](O)[C@@H]3O)c3ncnc1c23
active: Potency [1] 0.0235 µM | Potency [2] 0.059 µM | Potency [5] 1.05 µM | Potency [6] 0.105 µM | Potency [8] 23.5 µM

O=c1cc(-c2ccc(O)c(O)c2)oc2cc(O)cc(O)c12
active: Potency [7] 11.8 µM | Potency [10] 11.2 µM | Potency [11] 7.94 µM
inactive: Potency [5] | Potency [6] | Potency [4] | Potency [8] | outcome [9] | outcome [12] | max response [13] -0.391% | Potency [14] | outcome [15]

O=C(O)C1=CO[C@@H](O[C@@H]2O[C@H](CO)[C@H](O)[C@H](O)[C@H]2O)[C@@H]2C(CO)=CC[C@H]12
inactive: Potency [7] | Potency [2] | Potency [3] | Potency [4]
active: Potency [6] 4.18 µM

N#Cc1c(N(CC(=O)O)CC(=O)O)sc(C(=O)O)c1CC(=O)O
inactive: Potency [6] | Potency [3] | Potency [8]
active: Potency [1] 23.5 µM | Potency [2] 14.8 µM

COc1cc(C=CC(=O)O)ccc1O
inactive: Potency [7] | Potency [5] | Potency [6] | Potency [3] | Potency [4] | Potency [8]

O=C(Nc1cccc(Cl)c1)Nc1ncc(CCNc2ncnc3ccsc23)s1
active: Potency [1] 0.372 µM | Potency [2] 4.18 µM | Potency [5] 5.26 µM | Potency [6] 5.9 µM | Potency [4] 11.8 µM

CO[C@@H]1C(N(C)C(=O)c2ccccc2)C[C@H]2O[C@]1(C)n1c3ccccc3c3c4c(c5c6ccccc6n2c5c31)C(=O)NC4=O (stereo partly specified)
active: Potency [1] 2.64 µM | Potency [2] 3.72 µM | Potency [6] 5.26 µM | Potency [4] 2.35 µM

CCCCC[C@H](O)C=C[C@H]1[C@H](O)CC(=O)[C@H]1CC=CCCCC(=O)O
active: Potency [2] 23.5 µM
inactive: Potency [1] | Potency [3] | Potency [8]

O=C(Nc1cccc(C(F)(F)F)c1)Nc1cc(S(=O)(=O)NC2CC2)ccc1-c1ccsc1
active: Potency [1] 18.7 µM | Potency [2] 26.4 µM | Potency [6] 13.2 µM | Potency [3] 3.72 µM | Potency [4] 16.6 µM

Cc1nc(C(=O)NCC(=O)O)c(O)c2ccc(Oc3ccccc3)cc12
inactive: Potency [1] | Potency [2] | Potency [6] | Potency [3] | Potency [4]

NC(=O)c1ncn([C@@H]2O[C@H](CO)[C@@H](O)[C@@H]2O)n1
inactive: Potency [2] | Potency [5] | Potency [6] | Potency [3] | Potency [4]

CC(C)[C@H](O)C(=O)N[C@@H](C)C(=O)N[C@@H]1C(=O)N(C)CCc2ccccc21
inactive: Potency [2] | Potency [6] | Potency [3] | Potency [8]
active: Potency [5] 26.4 µM | Potency [4] 0.332 µM

CN(C)c1ccc(-c2nc3ncc(Cl)c(N4CCN(CC(=O)Nc5nccs5)CC4)c3[nH]2)cc1
inactive: Potency [5]
active: Potency [2] 1.32 µM | Potency [6] 4.18 µM | Potency [4] 0.833 µM | Potency [8] 2.35 µM

CNC(=O)[C@H](CC1=CN=C2C=CCC=C12)NC(=O)[C@@H](CC(=O)NO)CC(C)C
inactive: Potency [6] | Potency [3]
active: Potency [1] 18.7 µM | Potency [8] 5.9 µM

O=C(c1ccc(F)c(F)c1Nc1ccc(I)cc1F)N1CC(O)([C@H]2CCCCN2)C1
active: Potency [2] 7.43 µM | Potency [5] 16.6 µM | Potency [6] 20.9 µM | Potency [3] 13.2 µM | Potency [4] 18.7 µM | Potency [8] 20.9 µM

CCCCCCOC(=O)N=C(N)c1ccc(NCc2nc3cc(C(=O)N(CCC(=O)OCC)c4ccccn4)ccc3n2C)cc1
active: Potency [2] 13.2 µM | Potency [5] 20.9 µM | Potency [6] 18.7 µM | Potency [4] 18.7 µM | Potency [8] 23.5 µM
